Screening data deposited in PubChem BioAssay by National Center for Advancing Translational Sciences (NCATS).
In the library only some 12% were active in any assay of this set; here they are far more common.
NS1 inh: qHTS Assay for Inhibitors of Influenza NS1 Protein Function; Potency, µM (highest dose often 46.1 µM); hit rate 0.4% among 270,000; calls by dose curve; also: actives are rising curves; nearly all actives have a fitted effect of over 50% in size
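Recovery from NS1-induced slow growth read by OD600 in budding yeast switched to galactose assay medium (pH 6.0, -URA) at 1:100 dilution. Compound 23 nl per well; the matching strain lacking NS1 serves as control.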
Pf growth 48h: Primary qHTS for delayed death inhibitors of the malarial parasite plastid, 48 hour incubation; AID 504832, 2011; P. falciparum luciferase growth in erythrocytes, 48 h; Potency, µM (highest dose often 28.7 µM), actives largely listed as inhibitors; hit rate 5.9% among 310,000
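In quantitative HTS format, infected erythrocytes bearing luciferase-reporter parasites were treated for a single generation at 37 C. Luminescence after adding detection reagent served as the growth measure.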
AMA1-RON2 inh: qHTS for Inhibitors of AMA1-RON; Towards Development of Antimalarial Drug Lead: Primary Screen; AID 720542, 2013; Plasmodium falciparum AMA1 (3D7) - RON2 peptide interaction; AlphaScreen AMA1-biotinylated RON2 peptide binding; hit rate 0.2% among 360,000; Potency, µM (series often up to 58.2 µM), hits mostly inhibitors; also: nearly all actives have a fitted effect of over 45% in size
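AMA1 (3D7) with his tag at 25 nM final met compounds first, then biotinylated RON2 peptide at 25 nM; detection used donor plus acceptor beads, 10 µg/mL apiece, read by AlphaScreen after 30 min at room temperature.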
HCV inhibitor: qHTS Assay for Inhibitors of Hepatitis C Virus (HCV); Huh7.5.1 HCVcc-Cre infection, luciferase reporter, 44 h; Potency, µM (titrated, usually from 41.8 µM), usual class: inhibitors; hit rate 3.4% among 340,000; AID 651820, 2012
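HCVcc-Cre virus at an moi near 0.5 was added right after compound to cells cultured 4 h from seeding (1,000 cells/well). Luciferase activity was determined 44 h later, 15 min after substrate addition at RT.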
Pf growth 96h: Primary qHTS for delayed death inhibitors of the malarial parasite plastid, 96 hour incubation. P. falciparum luciferase reporter growth, 96 h. Potency, µM (titrated, usually from 28.7 µM), actives largely listed as inhibitors. hit rate 6.9% among 320,000. AID 504834, 2011
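Two-generation exposure (96 h) targets delayed-death phenotype. Reporter parasites carrying integrated firefly luciferase, in red cells at 2% hematocrit and 0.05% parasitemia final, kept at 37 C, 5% CO2; luminescence loss indicates inhibition.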
SARS PLP yeast: qHTS of Yeast-based Assay for SARS-CoV PLP; S. cerevisiae expressing SARS-CoV PLpro, growth rescue; Potency, µM (top dose mostly 32.9 µM), hits mostly activators; hit rate 0.19% among 330,000; AID 485353, 2010; calls by dose curve; also: nearly all actives have a fitted effect of over 55% in size
Hits are given with their value; n = inactive; u = inconclusive; x = no result shown; [ ] = dose if it differs, or a comment. Unless noted, calls follow the shape of the dose curve; as a rule, active = well fitted curve in the direction sought with a large enough effect; inconclusive = small, poorly fitted or top-dose-only effect, or another doubt; inactive = no such curve, though single readings can be large; an effect the other way counts as inactive or inconclusive.

SMILES	NS1 inh	Pf growth 48h	AMA1-RON2 inh	HCV inhibitor	Pf growth 96h	SARS PLP yeast
COc1cc2c(cc1OC)C(C)N(CC(=O)Nc1ccc(S(=O)(=O)N3CCCC3)cc1)CC2 (stereo unspecified)	n	12µM	n	u	u	n
COc1ccc(CN2CCC(Oc3cc(C(=O)NC4CC4)ccc3OC)CC2)c(O)c1	n	2.33µM	n	u	n	n
COc1ccccc1NC(=O)c1ccc(NC(=O)CN2CCN(C(=O)c3ccco3)CC2)cc1	x	n	n	u	u	n
N=c1c(S(=O)(=O)c2ccc(Cl)cc2)cc2c(=O)n3ccccc3nc2n1C1CCCC1	n	u	n	u	n	u
CCn1c(SCC(=O)N/N=C/c2c[nH]c3ccccc23)nnc1-c1ccc(C(C)(C)C)cc1	n	u	n[2.32 µM]	u	10µM	n
CCOC(=O)c1c(C)n(C)c2cc(Br)c(O)c(O)c12	n	n	n	n	u	n
COc1ccc(CCN2C(=S)N(c3ccc(Cl)cc3)C(=O)C2CC(N)=O)cc1OC (stereo unspecified)	n	10µM	n	u	12µM	n
O=C(Nc1ccc2c(c1)CCC2)C1CCCN(c2ncccn2)C1 (stereo unspecified)	n	n	n	n	n	n
CN(C)S(=O)(=O)N1CCN(c2ccc([N+](=O)[O-])c(NC3CC3)c2)CC1	n	4.1µM	n	n	u	n
Cc1ccc(C)c(N2CCN(C(=O)c3cc4ccccc4oc3=O)CC2)c1	n	x	n	n	9.3µM	n
CCCC[n+]1c(C)sc2ccc(C)cc21	n	n	n	n	4.65µM	n
Cc1ccc2c(COC(=O)C3=COCCO3)cc(=O)oc2c1	n	x	n	n	u	n
COc1cccc(-c2cc(C(=O)N3CCc4ccccc4C3)[nH]n2)c1	n	n	n	n	u	n
CCn1c(O)c(/C=C2\C=Nc3ccccc32)sc1=Nc1ccc(C)cc1	n	u	n	n	n	n
COc1ccc(C2CC(O)(c3ccccc3)Oc3cc(OC)ccc32)cc1 (stereo unspecified)	n	12µM	n	4.5µM	u	n
N#CCCn1cc(C(=O)CN2C(=O)C(=O)N(C3CCCC3)C2=O)c2ccccc21	x	u	n	n	n	n
COc1cc(NC(=O)c2cccs2)c(C(=O)OCC(=O)c2cc(C)n(-c3ccccc3)c2C)cc1OC	n	u	n[11.6 µM]	n	u	n
COc1ccc(-n2c(C)cc(C(=O)COC(=O)c3cc(NC(=O)c4cccs4)c(OC)c(OC)c3)c2C)cc1	n	1.85µM	n	n	u	n
COCCn1c(-c2ccc(OC)cc2)c(-c2ccc(OC)cc2)oc1=O	n	8.28µM	n	n	13.1µM	n
O=C(Cn1c(=O)n(CC2CCCO2)c(=O)c2ccccc21)c1ccccc1 (stereo unspecified)	n	n	n	n	u	n
Cc1[nH]c2ccccc2c1CCN(Cc1cccnc1)C(=S)Nc1ccc(F)cc1	x	u	n	n	n	n
CC1(C)Cc2c(C#N)c(NC3CCCCC3)nc(-c3ccco3)c2CO1	n	5.9µM	x	n	9.3µM	n
CC1Cc2ccccc2N1Cc1ccc([N+](=O)[O-])cc1 (stereo unspecified)	n	u	11.2µM	n	u	n
Nc1ccc2c3c(ccc([N+](=O)[O-])c13)CC2	x	x	28.2µM	x	x	x
S=C(Nc1cccnc1)N1CCN(c2ccccc2Cl)CC1	n	n	n	n	n	n
SMILES	NS1 inh	Pf growth 48h	AMA1-RON2 inh	HCV inhibitor	Pf growth 96h	SARS PLP yeast
COc1ccc(C(=O)CSc2nnc(Cn3cnc4ccccc43)o2)cc1	n	n	n	2.2µM	n	n
CSc1cccc(NC(=O)C2CCCN(S(=O)(=O)c3cccs3)C2)c1 (stereo unspecified)	n	u	n	u	n	n
COc1cccc(CNC(=O)CCCCCNC(=O)N2CCn3c2nc2ccccc23)c1	n	n	n	n	u	n
O=C(COc1ccc(F)cc1Br)Nc1ccccc1N1CCOCC1	x	10µM	n	u	u	n
CN(C)CCCN(C(=O)c1cc(-c2cccs2)nc2ccccc12)c1nc2ccc(F)cc2s1	n	3.29µM	u	u	2.08µM	n
Cn1c(=O)c2c(nc3n2CC(O)CN3c2ccc(O)cc2)n(C)c1=O (stereo unspecified)	n	n	n	n	n	n
Cc1c(C(=O)N2CCN(c3ccccn3)CC2)oc2ccccc12	n	8.28µM	n	n	x	n
COc1cc(NCCC(=O)O)c2ncccc2c1	n	x	x	x	x	x
CCOCCCNC(=O)c1cc(Sc2nnc(C)s2)nc2ccccc12	n	n	n	10µM	n	n
CN(C)S(=O)(=O)Nc1ccc(Cc2ccncc2)cc1	x	x	n	x	x	x
COc1ccc2[nH]c3c(c2c1)CCN1C(=O)C(CC(=O)NCc2cccc(C(F)(F)F)c2)C[C@H](C(=O)N2CCCCC2)[C@@]31C (stereo partly specified)	x	x	n	11µM	x	n
Fc1ccc(C2c3[nH]c4ccccc4c3CCN2Cc2ccoc2)cc1 (stereo unspecified)	n	u	n	n	u	n
COc1ccc(-c2[nH]ncc2CN2CCC(c3ccncc3)CC2)cc1F	n	n	n	n	n	n
COc1ccc(N2CCN(CCNC(=O)c3ccc4c(c3)[nH]c(=S)n3c5ccccc5nc43)CC2)cc1	x	u	n	n	10.4µM	n
O=C1NC2(CCCCC2)C(=O)N1/N=C/c1ccc(O)cc1O	u	x	n	n	u	n
Cc1[nH]n(-c2ccccc2)c(=O)c1C=Nc1cccc2cccnc12	n	u	n	3.5µM	n	x
CCn1cc([N+](=O)[O-])c(C(=O)Nc2ccc(Br)cn2)n1	n	n	n	n	n	n
CCc1ccccc1NC(=O)Nc1cccn(Cc2ccccc2F)c1=O	n	u	n	11.2µM	n	n
CCOc1cc(CNCc2cccnc2)cc(Br)c1OCC(N)=O	n	n	n	n	u	n
COc1ccc(C(=O)C2CCCN(Cc3cccn3-c3ccc(Cl)cn3)C2)c(OC)c1 (stereo unspecified)	n	4.15µM	n	8.91µM	n	n
COc1cc(OC)c2ccc(=O)oc2c1C(CCN1CCCC(C)C1)c1ccc(N(C)C)cc1 (stereo unspecified)	n	u	u	n	u	n
CCN1CCN(c2ccc(S(=O)(=O)N3CCCCC3)cc2NC(=O)Cc2c(F)cccc2Cl)CC1	n	u	n	u	13µM	n
COC(=O)C[C@@H]1C=C[C@@H](NC(=O)NC2CCCC2)[C@@H](CO)O1	x	x	n	x	x	x
Nc1ccc2nc(-c3cc(Cl)c(N)c(Cl)c3)[nH]c2c1	u	2.9µM	u	11µM	u	n
CN(Cc1ccc(F)cc1)C(=O)CCc1nnc(-c2ccccc2)o1	n	n	n	n	8.3µM	n
Cc1ccn2c(Nc3ccc4c(c3)OCO4)c(-c3ccc(O)cc3)nc2c1	n	u	n	n	12µM	n
CC(C)Cc1nnc(NC(=O)CCC(=O)N2CCN(Cc3ccc(Cl)cc3)CC2)s1	n	u	n	u	n	n
O=C(CN1CCC(NC(=O)c2ccco2)CC1)Nc1cccc2ccccc12	n	u	n	n	10.4µM	n
